Screen size: about 5,500 compounds; about 2,000 (36%) were called active. Inconclusive results (about 18%) are left out. This is one part of the list. A number with no mark means an inactive call. Rule as the data show it: active = normalized growth mostly below about 0.91 (no sharp cut-off); inconclusive = no clear call, values can overlap the other calls; inactive = mostly above about 0.92.
Assay: chemical genetic growth profiling, strain panel (AID 1159580);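 also: tested at 20 µM; growth read once vehicle control cultures reached saturation at 30 °C; 1 = growth at the plate median or of vehicle wells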
Details: S. cerevisiae deletion strains, growth OD
[1] = locus YAL040C, strain CLN3, stronger effect = lower value
[2] = locus YCL061C, strain MRC1 (second series), stronger effect = lower value
[3] = locus YDR363W, strain ESC2, stronger effect = lower value
[4] = locus YER002W, strain NOP16, stronger effect = lower value
[5] = locus YGR078C, strain PAC10, stronger effect = lower value
[6] = locus YMR307W, strain GAS1, stronger effect = lower value
[7] = locus YNL175C, strain NOP13, stronger effect = lower value
[8] = locus YNL197C, strain WHI3, stronger effect = lower value
[9] = locus YNL224C, strain SQS1, stronger effect = lower value
[10] = locus YOR083W, strain WHI5 (second series), stronger effect = lower value
[11] = locus YPL241C, strain CIN2, stronger effect = lower value

SMILES: C[C@@H](CN1CCC(Cc2ccccc2)CC1)[C@@H](O)c1ccc(O)cc1
- normalized growth [1]: 1.07
- normalized growth [2]: 0.996
- normalized growth [3]: 1.01
- normalized growth [4]: 1.01
- normalized growth [5]: 0.996
- normalized growth (locus YMR263W, strain SAP30, stronger effect = lower value): 1
- normalized growth [6]: 1.05
- normalized growth (locus YNL128W, strain TEP1, stronger effect = lower value): 1.03
- normalized growth [7]: 0.993
- normalized growth [8]: 0.999
- normalized growth [9]: 1.02
- normalized growth (locus YNL322C, strain KRE1, stronger effect = lower value): 0.979
- normalized growth [10]: 1
- normalized growth [11]: 0.99

SMILES: CC(C(O)c1ccc(O)cc1)N1CCC(Cc2ccccc2)CC1 (centres undefined)
- normalized growth (locus YAL013W, strain DEP1, stronger effect = lower value): 0.932
- normalized growth [1]: 1.03
- normalized growth [2]: 0.959
- normalized growth (locus YDR150W, strain NUM1, stronger effect = lower value): 0.872 (active)
- normalized growth [3]: 0.94
- normalized growth [4]: 1.01
- normalized growth [5]: 1.01
- normalized growth (locus YGR229C, strain SMI1, stronger effect = lower value): 0.785 (active)
- normalized growth [6]: 0.994
- normalized growth [7]: 0.935
- normalized growth [8]: 1.03
- normalized growth [9]: 1.03
- normalized growth [10]: 1.04
- normalized growth (locus YPL055C, strain LGE1, stronger effect = lower value): 0.75 (active)
- normalized growth [11]: 0.944 (active)
